Autofluor counter = counter-screen for toxin protease inhibitors: compound fluorescence; AID 624483; compound autofluorescence counterscreen, microsphere flow cytometry; hits give high values; 3.1% of 360,000 active; fluorescence intensity (concentration not given with the values); in the data active means fluorescence intensity above about 16000; inconclusive means no clear call, values can overlap the other calls
BoNT-F LC inh = blocks Botulinum neurotoxin F light chain protease | Multiplex microsphere protease cleavage assay, flow cytometry | inhibition, % at 10 µM | 0.22% of 360,000 active | AID 588497; in the data active means inhibition above about 35%, passing the limit was not always enough; inconclusive means no clear call, values can overlap the other calls; further: plate controls were buffer without enzyme for full effect and enzyme alone for no effect
BoNT-A LC inh2 = BoNT A light chain protease inhibition; multiplex microsphere protease substrate cleavage, flow cytometry; inhibition, % at 10 µM; 0.17% of 360,000 active; AID 588499; further: plate controls were buffer without enzyme for full effect and enzyme alone for no effect
Anthrax LF prot = anthrax lethal factor protease inhibition; 0.12% of 360,000 active; multiplex microsphere protease cleavage assay, LF; P15917; inhibition, % at 10 µM; further: plate controls were buffer without enzyme for full effect and enzyme alone for no effect
Target sequence (P15917 whole entry, looked up): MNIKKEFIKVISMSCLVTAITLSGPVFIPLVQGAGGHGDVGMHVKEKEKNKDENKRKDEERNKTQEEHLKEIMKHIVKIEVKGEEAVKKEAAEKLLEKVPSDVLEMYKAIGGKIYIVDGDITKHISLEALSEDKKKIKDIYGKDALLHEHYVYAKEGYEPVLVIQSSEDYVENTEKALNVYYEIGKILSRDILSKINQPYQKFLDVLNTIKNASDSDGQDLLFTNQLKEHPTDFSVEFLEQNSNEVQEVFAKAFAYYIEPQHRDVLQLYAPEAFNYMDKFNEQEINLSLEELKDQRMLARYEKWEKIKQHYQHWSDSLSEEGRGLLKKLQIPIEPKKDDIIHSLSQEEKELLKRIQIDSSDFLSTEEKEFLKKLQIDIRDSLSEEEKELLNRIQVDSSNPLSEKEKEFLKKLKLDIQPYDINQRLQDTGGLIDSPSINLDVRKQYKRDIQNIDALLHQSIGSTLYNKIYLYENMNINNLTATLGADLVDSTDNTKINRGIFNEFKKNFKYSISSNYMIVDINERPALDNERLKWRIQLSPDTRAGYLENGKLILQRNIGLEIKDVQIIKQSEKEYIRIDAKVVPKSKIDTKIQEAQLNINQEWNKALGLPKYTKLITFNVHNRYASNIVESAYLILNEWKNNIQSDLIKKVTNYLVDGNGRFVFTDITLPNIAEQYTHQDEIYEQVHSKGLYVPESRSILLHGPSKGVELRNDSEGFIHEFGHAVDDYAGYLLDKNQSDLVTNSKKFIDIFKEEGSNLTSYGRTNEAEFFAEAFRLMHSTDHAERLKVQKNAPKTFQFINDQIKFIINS
* hit, by the source's call; ? = inconclusive. Only some compounds are listed: those with a hit (about 3.5% of all), similar ones and a draw of the others. Unless noted, no stated cut-off is given here; in the data, active means inhibition above about 30%; inconclusive means no clear call, values can overlap the other calls; inactive means below that.

SMILES	Autofluor counter	BoNT-F LC inh	BoNT-A LC inh2	Anthrax LF prot
Cc1sc2nc(CSCC(=O)Nc3ccc(Cl)cc3F)[nH]c(=O)c2c1C	4835	13	2	1
CCOC(=O)c1ccccc1NC(=O)Cc1ccccc1OC	20686*	-4	-3	1
Cc1ccc(S(=O)(=O)N2CCOCC2)cc1NC(=O)COC(=O)CSc1ccc(Br)cc1C	22185*	2	2	2
COc1cc2[nH]c(C(=O)N3CC(C)OC(C)C3)cc2c(OC)c1OC (stereo not drawn)	3241	-11	3	-3
COc1ccc(NC(=O)C(CC(=O)O)Cc2ccccc2)cc1 (stereo not drawn)	22396*	3	2	4
NC(=O)C1CCN(c2nc(C3CC3)nc3c2nnn3Cc2ccccc2Cl)CC1	25043*	-5	?	-3
COc1ccc(NC(=O)c2ccco2)c(OC)c1	2846	5	0	2
Cc1ccc(OCCNc2ccc(S(=O)(=O)N3CCCC3)cn2)cc1	7214	-7	-4	?
COc1ccc(C2N(Cc3ccccc3)CCN2Cc2ccccc2)cc1[N+](=O)[O-]	2599	-11	-1	0
Fc1ccccc1/C=C1\CCCC2=C1Nc1nnnn1C2c1ccccc1F (stereo not drawn)	22685*	1	0	1
Cc1cc(Nc2ccccc2C(=O)O)nc2nc3ccccc3c(=O)n12	16916*	-4	-1	-15
COc1ccccc1CC(=O)NNC(=O)c1ccc(C(C)(C)C)cc1	5620	2	2	0
CCCCCCn1c(CN2CCN(Cc3ccccc3)CC2)nc2c1c(=O)n(C)c(=O)n2C	20131*	-3	-1	-1
CC(CCc1ccccc1)NC(=O)C(=O)N1CCOCC1 (stereo not drawn)	4219	-4	0	-1
CCNS(=O)(=O)c1ccc(Br)c(OC)c1	20265*	0	-1	-2
COc1cccc(C(=O)n2cnnc2N)c1OC	19978*	1	2	-2
CCCCNC(=O)N(O)C1N(/N=C/c2ccccc2OC)C(=S)SC1(C)C (stereo not drawn)	3477	62*	-1	-7
CCC(C)n1ncn(-c2ccc(N3CCN(c4ccc(OC)cc4)CC3)cc2)c1=O (stereo not drawn)	6592	-10	-2	-16
CC1CCCN(S(=O)(=O)c2cc3c4c(c2)CCN4C(=O)CC3)C1 (stereo not drawn)	4153	2	2	8
Cc1ccsc1/C=N/N=C/c1sccc1C	3635	2	-1	-6
O=C(O)c1cccc(CSc2nnc(-c3ccco3)o2)c1	5168	-3	0	-2
CCOc1cccc(CN2CCN(c3cccc(C(F)(F)F)c3)CC2)c1O	7873	-6	0	-2
Cc1ccc(NC(=O)c2ccc(OCc3c(C)noc3C)cc2)nc1	16600*	-68	-40	-11
CCc1cc[n+](/C(C(=S)Nc2cccc(C)c2)=C(/[O-])c2ccc(C)c([N+](=O)[O-])c2)cc1	3019	-22	32*	9
CCOC(=O)CSC1=NC(=O)/C(=C\c2ccc(Cl)cc2)S1	3826	3	1	-2
SMILES	Autofluor counter	BoNT-F LC inh	BoNT-A LC inh2	Anthrax LF prot
O=C1c2cccnc2C(=O)N1C1CCCCC1	21393*	2	2	-1
CCOC(=O)CCC(=O)Nc1ccccc1C(N)=O	22534*	-3	?	-5
CSc1c(C#N)c(N)c(C#N)c2c1COC(C)(C)C2	21535*	5	2	0
CCO[C@H]1OC(C(=O)O)=C[C@@H](c2ccccc2)[C@@H]1CCCO	2853	-2	0	-6
COc1ccc(-c2noc(CSc3nnc(Cc4ccccc4)n3-c3ccc(Cl)cc3)n2)cc1	24663*	-7	-3	-3
CN(CC(=O)O/N=C(\N)c1cccc([N+](=O)[O-])c1)S(=O)(=O)c1ccccc1	17118*	-7	-5	-1
NCCc1c[nH]c2ccccc12	4978	-7	0	-8
COc1cc(NC(=O)Cn2c(C)cc3ccccc3c2=O)cc(OC)c1OC	4177	-6	1	-2
Cc1cccc(OCC(=O)Nc2ccc3nc(C)sc3c2)c1	3368	2	1	4
Cc1cc(C)cc(NC(=O)C2CCCN(c3nc(C)cc(C)n3)C2)c1 (stereo not drawn)	22398*	-3	-1	-9
COc1ccccc1C(=O)NCCCCNC(=O)c1ccccc1OC	4354	?	6	14
CCOC(=O)C1C(=O)NC(N2CCOCC2)=NC1c1ccco1 (stereo not drawn)	3097	-12	-1	0
Cc1cc(C(=O)CN(Cc2ccc(F)cc2)S(=O)(=O)c2ccc3c(c2)OCCO3)c(C)n1C	20608*	-4	?	-3
O=C(Oc1ccc2c(c1)OCO2)c1cc2c(s1)CCC2	3933	54*	2	-1
O=C(O)C1CCCCC1C(=O)Nc1cccc2ccccc12 (stereo not drawn)	20285*	6	6	-6
C[C@H](N)c1nnc(SCC(=O)c2ccc(Cl)cc2)o1	16731*	-1	-1	1
CCCNc1c(N)n(-c2ccccc2)c(=O)[nH]c1=O	21763*	8	?	-4
CCc1nc2ccccc2c(C(=O)O)c1C	22245*	4	3	4
CCOC(=O)N1CCN(C(=O)CN(c2cccc(OC)c2)S(C)(=O)=O)CC1	19270*	4	?	4
CN(CCCNC(=O)c1ccc(CS(=O)c2ccc(Br)cc2)o1)Cc1ccccc1 (stereo not drawn)	5950	2	1	-2
CCN(CC)c1c2c(c(C#N)c3nc4ccccc4n13)CCC2	16264*	-1	-1	-3
Cc1ccc(S(=O)(=O)N(C)C)cc1NC(=O)C(C)OC(=O)CC1CC2CCC1C2 (stereo not drawn)	2877	-3	1	0
Cc1cc(=O)n2c(nc3ccccc32)[nH]1	24029*	-2	-2	-1
CCCCCOC(=O)C(C)Sc1n[nH]c(=O)[nH]c1=O (stereo not drawn)	2240	0	0	-2
CC(=O)C(C)Oc1ccc2c3c(c(=O)oc2c1)CCCC3 (stereo not drawn)	4182	0	0	-1
CS(=O)(=O)N(CC(=O)N1CCCC1)c1ccc(Cl)cc1Cl	2937	4	2	21
CN1CCCC1CN1CCCC1 (stereo not drawn)	6209	-21	-1	-15
COc1ccccc1CNC(=O)CNC(=O)c1ccc(Br)o1	5952	2	1	3
O=C(Nc1ccc2ccccc2c1)c1nn(C23CC4CC(CC(C4)C2)C3)cc1Br	23799*	-6	-2	-3
Cc1ccccc1Cc1c(C)nc2c(C(=O)NCc3ccc4c(c3)OCO4)cnn2c1C	16548*	-2	-1	-4

Assay outcomes from PubChem.
